Sampled rows, rich in hits. Any-hit rate of the full collection: about 7.7%.
RE007 growth inh – less growth of the S. pombe RE007 Vpr strain; S. pombe RE007 Vpr strain, BacTiter-Glo ATP luminescence, 24 h; Potency, µM (series often up to 92.2 µM), for the others: at the highest dose activity change, negative = less growth, actives largely listed as inhibitors; 360,000 tested, 0.21% active; AID 651644; active = well fitted falling curve with a large enough effect; inconclusive = small, poorly fitted or top-dose-only effect; inactive = no such curve, though single readings can be large or run the other way; note: potency is the fitted concentration of half-maximal effect; nearly all actives have a fitted effect of over 50% in size
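Fission yeast RE007 carrying one integrated HIV-1 vpr copy, seeded at OD 0.01 in PMG+AL medium with 23 nL pinned compound. Grown 24 h at 30 degrees; viability read by BacTiter-Glo luminescence after 5 min.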
FMDV antiviral – foot and mouth disease virus antiviral activity | 410,000 tested, 1.2% active | FMDV antiviral cell-based qHTS | AID 1159524 | Potency, µM (doses to about 57.9 µM), inactives show at the top dose activity change, negative = inhibition, hits mostly inhibitors; calls by dose curve; tested in HEK293T cells; note: read-out not given here; potency is the fitted concentration of half-maximal effect; nearly all actives have a fitted effect of over 45% in size
HCMV inh – inhibitors of human cytomegalovirus | HFF cells, HCMV-luciferase reporter, 72 h; stronger effect = lower value | 410,000 tested, 4.5% active | activity change, negative = inhibition, % at 57.5 µM; in the data active = activity change below about -60%; inconclusive = no clear call, values can overlap the other calls; inactive = above about -39%
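Steps: HFFs plated, 16 h 37C; compounds added; HCMV-luciferase added to MOI 1 PFU/cell; 72 h 37C; OneGlo reagent, 5 min room temperature; luminescence read, normalized to controls.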
TbPYK inhibitor – inhibitors of Trypanosoma brucei pyruvate kinase; Q57TT1; TbPYK enzyme, Kinase-Glo Plus ATP luminescence, 45 min; 410,000 tested, 0.12% active; Potency, µM (series often up to 76.8 µM), for the others: top-dose activity, negative = inhibition, usual class: inhibitors; note: potency is the fitted concentration of half-maximal effect; nearly all actives have a fitted effect of over 50% in size
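Screened from lowest to highest concentration, compounds were pinned into TbPYK/substrate mixtures, and ADP (130 uM final) was added. Plates sat at room temperature for 45 min prior to Kinase-Glo Plus detection by luminescence.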
FBPA Giardia inh – blocks Giardia fructose-bisphosphate aldolase activity | A8B2U2 | purified Giardia FBPA | Potency, µM (series often up to 59.6 µM), for the others: at the top dose activity, negative = inhibition, most hits filed as inhibitors | 290,000 tested, 0.71% active | AID 2451; note: potency is the fitted concentration of half-maximal effect; nearly all actives have a fitted effect of over 55% in size
Target sequence (A8B2U2 whole entry, looked up): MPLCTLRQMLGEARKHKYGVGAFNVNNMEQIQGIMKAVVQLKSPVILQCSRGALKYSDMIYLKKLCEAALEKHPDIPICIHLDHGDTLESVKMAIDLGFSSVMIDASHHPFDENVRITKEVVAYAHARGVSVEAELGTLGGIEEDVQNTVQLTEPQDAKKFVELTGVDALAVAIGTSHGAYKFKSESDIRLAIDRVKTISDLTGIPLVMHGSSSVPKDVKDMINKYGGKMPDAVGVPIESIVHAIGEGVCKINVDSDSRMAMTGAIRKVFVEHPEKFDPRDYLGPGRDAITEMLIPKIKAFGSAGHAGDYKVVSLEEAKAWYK
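Giardia FBPA (40 nM reagent) was preincubated 10 min at RT with compound (up to 57.5 uM final), then substrate plus GAPDH/TPI/NAD/arsenate coupling system with diaphorase/resazurin was added; resorufin fluorescence (525/598 nm) was read after 20 min.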
Sm TGR inh – S. mansoni TGR enzyme inhibition; 360,000 tested, 3% active; Q962Y6; purified TGR, DTNB reduction, TNB absorbance 405 nm; Potency, µM (highest dose often 114 µM), inactives show at the highest dose activity change, negative = inhibition, usual class: inhibitors; AID 485364; note: potency is the fitted concentration of half-maximal effect; nearly all actives have a fitted effect of over 60% in size
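Kinetic colorimetric format: TGR-catalysed, NADPH-driven DTNB reduction monitored via TNB absorbance. Enzyme dispensed at 20 nM; compound exposure 15 min at room temperature before reaction start.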
The depositor's hits bear a star; ? = inconclusive; . = no result given; [ ] = dose if it differs, or a comment. Unless noted, calls come from the whole dose curve; as a rule, active = well fitted curve in the direction sought with a large enough effect; inconclusive = small, poorly fitted or top-dose-only effect, or another doubt; inactive = no such curve, though single readings can be large; an effect the other way counts as inactive or inconclusive. % is set by controls: 0 for no effect and ±100 for the full control effect.

SMILES	RE007 growth inh	FMDV antiviral	HCMV inh	TbPYK inhibitor	FBPA Giardia inh	Sm TGR inh
CC(=O)O[C@H](C)OC(=O)[C@@H](C)c1ccc(-c2ccccc2)c(F)c1	.	.	.	-7.0%	.	.
Cc1cccc(C)c1OCC(=O)Nc1c(C(=O)c2ccccc2)oc2ccccc12	.	-13.8%	-14.9	-11.1%	.	3.3%
COc1ccc(C(c2c(C)[nH]n(-c3ccccc3)c2=O)c2c(C)[nH]n(-c3ccccc3)c2=O)cc1OC	6.9%	-12.8%	-11.1	-4.3%	?	1.4%
COc1cccc(-c2nc(CS(=O)(=O)CC(=O)Nc3c(C)cc(C)cc3C)c(C)o2)c1	.	-19.6%	-62.0*	-0.6%	.	-13.6%
CCSc1nc(-c2ccccc2F)nc2c1Cc1c(CO)cnc(C)c1O2	.	-12.9%	1.9	-3.9%	.	44.7µM*
COc1cc(C2Nc3ccc4ncccc4c3C3=C2C(=O)CCC3)cc(OC)c1OC (centres undefined)	-12.5%	23.6%	-1.4	-2.9%	-7.0%	0.0%
COc1ccccc1NS(=O)(=O)c1cc(NC(=O)c2ccccc2C)ccc1N1CCOCC1	-19.3%	66.7%	-14.0	4.6%	.	.
COc1ccc(OC)c(-c2cc(Cl)c3c(c2)CC(CNC(=O)c2cccnc2SC)O3)c1 (centres undefined)	.	-2.9%	.	.	.	.
Cc1c(Cl)cccc1-n1c(SCC(=O)NCc2ccccc2Cl)nnc1-c1ccncc1	-5.3%	-24.6%	-101.9*	-21.8%	6.3%	5.0%
c1cncc(CSc2nnc(-c3cccnc3)n2Cc2ccco2)c1	.	.	-29.6	.	-0.9%	?
Cc1cccc(N2CCN(C(=O)C3CC(=O)N(C4CCCC4)C3)CC2)c1C (centres undefined)	11.4%	?	-63.0*	-6.0%	.	-0.5%
O=C1/C(=C/c2ccncc2)SC(=S)N1N1CCOCC1	6.8%	-1.9%	18.5	-14.6%	?	0.891µM*
CCCCN(C(=O)c1cc(-c2ccco2)nc2ccccc12)c1c(N)n(CCCC)c(=O)[nH]c1=O	-4.5%	3.4%	-17.0	-13.4%	.	3.55µM*
CC(=O)c1ccc(C(=O)N2CCC(CO)(Cc3cccc(C(F)(F)F)c3)CC2)cc1	-1.0%	-29.6%	-75.0*	-1.3%	-0.4%	-4.1%
COc1ccc2c(c1)n([O-])c1c([n+]2=O)CCC1	5.3%	-0.9%	.	5.5%	-25.5%	39.8µM*
O=C1c2ccccc2NC(c2ccc(-c3ccc(Br)cc3)o2)N1O (centres undefined)	-16.0%	-15.8%	-72.4*	0.3%	?	-9.0%
CCC(C)NCCOCCOc1ccc(Cl)c(C)c1C (centres undefined)	-4.4%	?	-82.6*	-7.6%	-25.4%	-9.4%
CCc1ccc(NCc2cc3cc4c(cc3n(CC(=O)Nc3ccc(C)cc3)c2=O)OCO4)cc1	.	21.2%	34.3	-2.7%	.	?
COc1c(Cl)cc(-c2noc(C)c2C(=O)NCc2ccccc2)cc1Cl	2.9%	-16.4%	-68.3*	1.1%	-0.9%	2.6%
CC(NC(=O)C1CCC(C(C)(C)C)CC1)C(c1ccccc1)N1CCOCC1 (centres undefined)	2.2%	-14.6%	?	-4.1%	-0.1%	-11.4%
O=C(NNC(=O)c1ccc2ccccc2c1)c1ccc(Cl)c(Cl)c1	3.6%	3.6%	-28.3	0.4%	.	.
CCOC(=O)c1c(NC(=O)c2cc(-c3ccc(OC)cc3)on2)sc(C)c1C	.	-6.5%	6.1	10.3%	.	-2.1%
Oc1ccc2ccccc2c1/C=N/Nc1ccccc1	88.6%	19.9%	-18.2	1.6%	?	50.1µM*
COc1ccc2c(c1)CC(N1CCN(C)CC1)c1cc(OC)ccc1S2 (centres undefined)	10.8%	?	-64.3*	-1.9%	.	.
O=C(CN1CCOCC1)NN=Cc1ccc([N+](=O)[O-])o1	-14.6%	-19.9%	-10.3	1.2%	.	.
SMILES	RE007 growth inh	FMDV antiviral	HCMV inh	TbPYK inhibitor	FBPA Giardia inh	Sm TGR inh
C/C(CCC(=O)OC[C@@H]1O[C@H](C#Cc2ccccc2)C=C[C@@H]1Oc1ccc(C)cc1)=N/O[C@@H](C)CN1CCCCc2nc(C)c(C)cc21	.	.	.	.	-0.1%[12.9 µM]	.
CCOc1ccccc1CNc1ccc2cc(S(=O)(=O)N3CCC(C)CC3)ccc2n1	.	-13.2%	-0.1	-2.3%	.	-0.7%
COc1cccc(Cn2c(C)c(CNC3CCCCC3)c(C(=O)O)c2C)c1	.	-7.1%	-101.6*	-5.0%	.	4.0%
CN(C)C1CCN(Cc2cc(COCc3ccccc3)c3cccnc3c2O)C1 (centres undefined)	.	-21.2%	.	1.0%	.	14.1µM*
Cn1c2ccccc2c2cnn(CC(=O)Nc3ccccc3F)c(=O)c21	.	12.1%	-7.5	4.9%	.	0.5%
CN(C)c1ccc(C2C=C(c3ccc(Cl)cc3OC(F)F)Nc3ncnn32)cc1 (centres undefined)	5.3%	-22.4%	-21.7	4.3%	-25.5%	22.4µM*
CCN(CC)c1cc(C)c2cc(NC(=O)/C=C/c3ccc(C)cc3)ccc2n1	.	0.0%	-10.5	-0.5%	.	-1.8%
Cc1nc2sc(C(c3cccs3)N3CCN(c4ccccc4)CC3)c(O)n2n1 (centres undefined)	0.2%	-13.6%	-69.7*	4.0%	3.4%	3.4%
COc1ccc(OCc2ccc(-c3nc(C#N)c(N4CCN(C)CC4)o3)o2)cc1	.	-24.0%	-17.6	0.2%	.	0.1%
CN(Cc1ccccc1)C(=O)c1cccc(NC(=O)Cc2ccc(NC(=O)C3CCCN(C(=O)CCc4ccccc4)C3)cc2)c1 (centres undefined)	0.1%	?	-2.1	0.3%	.	.
O=C(N/C=C/c1ccco1)Nc1cccc(Cl)c1	-8.2%	30.4%	24.6	-3.3%	-6.9%	44.7µM*
Oc1c(Cl)cc(Cl)c2c1NCCC2	?	-17.3%	10.5	-17.4%	?	1µM*
CCNC(=S)N1CCN(Cc2ccc3c(c2)OCO3)CC1	17.1%	14.5%	-21.7	0.5%	4.8%	15.8%
COc1ccc2cc1Oc1cc3c(cc1OC)CC[N+](C)(C)C3Cc1ccc(cc1)Oc1c(OC)c(OC)cc3c1C(C2)[N+](C)(C)CC3 (centres undefined)	.	.	.	-17.3%	.	.
CCOc1cc(/C=N/Nc2cc(C)nc(-n3nc(C)cc3C)n2)ccc1O	7.7%	?	-77.7*	-1.2%	1.9%	3.6%
CCCCc1ccc(-n2nc3cc(Cl)c(NC(=O)c4ccc(OC)cc4)cc3n2)cc1	.	38.3%	18.5	-13.8%	.	0.6%
COc1cccc(/C=C/C(=O)c2ccc[nH]2)c1	?	28.7%	-86.7*	-4.8%	-12.7%	-5.6%

From PubChem
